About 79,000 compounds went through this panel and 15% of them were active in at least one assay; those are over-represented in the sample as a whole. The source made the active and inactive calls. Rule as the data show it: active = growth inhibition above about 70%; inactive = the rest.
Experiments:
[1] = NCI Yeast Anticancer Drug Screen. Data for the wt1 strain (AID 149);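 also: 0% = growth of vehicle-treated wt1 cultures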; conditions: S. cerevisiae wt1 strain (SPY 50644) growth inhibition, hits give high values
Outline: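 Each compound is tested on wt1 yeast and the loss of growth versus vehicle gives the inhibition value.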

[2] = NCI Yeast Anticancer Drug Screen. Data for the rad50EPP+ strain (AID 151);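 also: 0% = growth of vehicle-treated control cultures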; conditions: S. cerevisiae rad50 mutant strain, hits give high values
Outline: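 Strain rad50EPP+; compound exposure; % growth inhibition vs vehicle.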

[3] = NCI Yeast Anticancer Drug Screen. Data for the mgt1 strain (AID 153); conditions: S. cerevisiae mgt1 mutant growth inhibition, hits give high values
Outline: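 Read-out: yeast growth inhibition vs vehicle control. Strain mgt1, drawn from a panel altered in DNA damage repair or cell cycle control.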

[4] = NCI Yeast Anticancer Drug Screen. Data for the rad50 strain (AID 155);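 also: 0% = growth of vehicle-only cultures of the same strain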; conditions: S. cerevisiae rad50 strain growth inhibition, hits give high values
Outline: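 Vehicle-treated cultures provide the reference for the growth inhibition reported for compound-exposed, repair-deficient yeast.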

[5] = NCI Yeast Anticancer Drug Screen. Data for the mec2-1 strain (AID 157); conditions: S. cerevisiae mec2-1 strain, hits give high values
Outline: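 Cells of the genetically defined mec2-1 yeast strain are incubated with test compound. Inhibition of growth is calculated against vehicle-treated controls.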

[6] = NCI Yeast Anticancer Drug Screen. Data for the rad14 strain (AID 159);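 also: 0% = growth of vehicle-treated control cultures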; conditions: S. cerevisiae rad14 strain growth inhibition, hits give high values
Outline: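 Inhibition of growth is reported for a repair-deficient yeast mutant following compound treatment, calculated relative to cultures that received vehicle.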

[7] = NCI Yeast Anticancer Drug Screen. Data for the sgs1 mgt1 strain (AID 161);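 also: 0% = growth of cultures given vehicle only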; conditions: S. cerevisiae sgs1 mgt1 strain, hits give high values
Outline: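 Inhibition of yeast growth, normalised to vehicle-treated controls, is reported for a strain bearing genetic alterations in DNA damage repair.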

[8] = NCI Yeast Anticancer Drug Screen. Data for the CLN2oe strain (AID 163);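 also: 0% = growth of vehicle-only control cultures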; conditions: S. cerevisiae CLN2oe strain, hits give high values
Outline: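 Strain altered in cell-cycle control, incubated with compound; growth compared to solvent-treated controls.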

[9] = NCI Yeast Anticancer Drug Screen. Data for the cln2 rad14 strain (AID 165);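 also: 0% = growth equal to vehicle treated cultures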; conditions: S. cerevisiae cln2 rad14 strain, hits give high values
Outline: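 The screen exposed genetically defined yeast (cln2 rad14) to test compounds and scored growth inhibition relative to vehicle-treated controls.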

[10] = NCI Yeast Anticancer Drug Screen. Data for the bub3 strain (AID 167); conditions: S. cerevisiae bub3 mutant strain, hits give high values
Outline: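 Mutant yeast screening strain plus compound; vehicle-treated cultures serve as the 0% inhibition reference.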

[11] = NCI Yeast Anticancer Drug Screen. Data for the wt2 strain (AID 169); conditions: S. cerevisiae wt2 strain growth inhibition, hits give high values
Outline: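 Steps: yeast strain treated with compound; growth recorded; inhibition calculated relative to cultures given vehicle alone.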

[12] = NCI Yeast Anticancer Drug Screen. Data for the mlh1 strain (AID 171);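 also: 0% = growth of vehicle-treated control cultures of the same strain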; conditions: S. cerevisiae mlh1 strain growth inhibition, hits give high values
Outline: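 Yeast screen: mutant strain plus compound, growth scored against vehicle control wells.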

[13] = NCI Yeast Anticancer Drug Screen. Data for the sgs1 strain (AID 173);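 also: 0% = growth of vehicle-only control cultures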; conditions: S. cerevisiae sgs1 mutant, hits give high values
Outline: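 Inhibition of yeast growth served as the measure. The mutant strain was treated with each compound, and growth was normalised to cultures receiving vehicle alone.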

[14] = NCI Yeast Anticancer Drug Screen. Data for the mlh1 rad18 strain (AID 175); conditions: S. cerevisiae mlh1 rad18 strain growth inhibition, hits give high values
Outline: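 Compound-treated yeast growth, normalised to vehicle controls. Strain bears defined DNA repair mutations.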

[15] = NCI Yeast Anticancer Drug Screen. Data for the rad18 strain (AID 177); conditions: S. cerevisiae rad18 mutant growth inhibition, hits give high values
Outline: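 Inhibition values reflect reduced yeast growth compared with vehicle-treated controls, using a strain engineered with a DNA damage repair defect.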

[16] = at 5.0 µM (retest, dose inferred, filed as 0.5)
[17] = at 50.0 µM (retest, dose inferred, filed as 5.0)

Measured: growth inhibition

C#CC1=CC(=O)C(OC)=CC1=O
inactive: [1]; at 1.2 µM -2% | [1]; at 3.7 µM -1% | [1]; at 11.0 µM 23% | [2]; at 1.2 µM 9% | [2]; at 3.7 µM 21% | [2]; at 11.0 µM 43% | [3]; at 1.2 µM 0% | [3]; at 3.7 µM 11% | [3]; at 11.0 µM 48% | [4]; at 1.2 µM 14% | [4]; at 3.7 µM 34% | [4]; [16] 53% | [4]; at 50.0 µM 30.4% | [5]; at 1.2 µM 0% | [5]; at 3.7 µM 14% | [5]; [16] 23% | [5]; at 50.0 µM 62% | [6]; at 1.2 µM 12% | [6]; at 3.7 µM 21% | [7]; [16] 54% | [7]; at 50.0 µM 32.5% | [8]; at 1.2 µM 2% | [8]; at 3.7 µM 14% | [8]; at 11.0 µM 29% | [9]; [16] 39% | [9]; at 50.0 µM 47.4% | [10]; at 1.2 µM -6% | [10]; at 3.7 µM 0% | [10]; [16] 21% | [10]; at 50.0 µM 65.2% | [11]; at 1.2 µM -6% | [11]; at 3.7 µM 2% | [11]; at 11.0 µM 48% | [12]; at 1.2 µM 3% | [12]; at 3.7 µM 16% | [13]; at 1.2 µM 11% | [13]; at 3.7 µM 34% | [14]; at 50.0 µM 66.2% | [15]; at 1.2 µM 40%
active: [1]; at 33.0 µM 90% | [1]; at 100.0 µM 98% | [2]; at 33.0 µM 95% | [2]; at 100.0 µM 98% | [3]; at 33.0 µM 99% | [3]; at 100.0 µM 99% | [4]; at 11.0 µM 94% | [4]; at 33.0 µM 98% | [4]; [17] 99% | [4]; at 100.0 µM 98% | [5]; at 11.0 µM 89% | [5]; at 33.0 µM 99% | [5]; [17] 99% | [5]; at 100.0 µM 99% | [6]; at 11.0 µM 82% | [6]; at 33.0 µM 99% | [6]; at 100.0 µM 99% | [7]; [17] 99% | [8]; at 33.0 µM 88% | [8]; at 100.0 µM 99% | [9]; [17] 99% | [10]; at 11.0 µM 88% | [10]; at 33.0 µM 99% | [10]; [17] 99% | [10]; at 100.0 µM 99% | [11]; at 33.0 µM 97% | [11]; at 100.0 µM 99% | [12]; at 11.0 µM 96% | [12]; at 33.0 µM 99% | [12]; at 100.0 µM 99% | [13]; at 11.0 µM 98% | [13]; at 33.0 µM 100% | [13]; at 100.0 µM 99% | [14]; [16] 77% | [14]; [17] 99% | [15]; at 3.7 µM 83% | [15]; at 11.0 µM 96% | [15]; at 33.0 µM 99% | [15]; at 100.0 µM 99%

CC1=Cc2ccc(C)cc2C(=O)C1=O
active: [1]; at 33.0 µM 99% | [1]; at 100.0 µM 99% | [2]; at 11.0 µM 71% | [2]; at 33.0 µM 95% | [2]; at 100.0 µM 99% | [3]; at 33.0 µM 100% | [3]; at 100.0 µM 99% | [4]; at 33.0 µM 99% | [4]; [17] 99% | [4]; at 50.0 µM 99.1% | [4]; at 100.0 µM 98% | [5]; at 33.0 µM 100% | [5]; [17] 99% | [5]; at 50.0 µM 99.4% | [5]; at 100.0 µM 99% | [6]; at 11.0 µM 79% | [6]; at 33.0 µM 99% | [6]; at 100.0 µM 99% | [7]; [17] 99% | [7]; at 50.0 µM 99.3% | [8]; at 100.0 µM 94% | [9]; [17] 99% | [9]; at 50.0 µM 98.2% | [10]; [17] 99% | [10]; at 50.0 µM 99.3% | [10]; at 100.0 µM 99% | [11]; at 100.0 µM 98% | [12]; at 11.0 µM 71% | [12]; at 33.0 µM 99% | [12]; at 100.0 µM 99% | [13]; at 33.0 µM 99% | [13]; at 100.0 µM 99% | [14]; [17] 99% | [14]; at 50.0 µM 99.2% | [15]; at 33.0 µM 99% | [15]; at 100.0 µM 98%
inactive: [1]; at 1.2 µM -10% | [1]; at 3.7 µM 8% | [1]; at 11.0 µM 41% | [2]; at 1.2 µM 34% | [2]; at 3.7 µM 54% | [3]; at 1.2 µM 27% | [3]; at 3.7 µM 42% | [3]; at 11.0 µM 60% | [4]; at 1.2 µM 3% | [4]; at 3.7 µM 6% | [4]; [16] 31% | [4]; at 11.0 µM 53% | [5]; at 1.2 µM 2% | [5]; at 3.7 µM 21% | [5]; [16] -7% | [5]; at 11.0 µM 42% | [6]; at 1.2 µM 18% | [6]; at 3.7 µM 31% | [7]; [16] 43% | [8]; at 1.2 µM 2% | [8]; at 3.7 µM 2% | [8]; at 11.0 µM 9% | [8]; at 33.0 µM 18% | [9]; [16] 0% | [10]; at 1.2 µM 0% | [10]; at 3.7 µM -3% | [10]; [16] 36% | [10]; at 11.0 µM 2% | [10]; at 33.0 µM 44% | [11]; at 1.2 µM -7% | [11]; at 3.7 µM -6% | [11]; at 11.0 µM 4% | [11]; at 33.0 µM -1% | [12]; at 1.2 µM 12% | [12]; at 3.7 µM 11% | [13]; at 1.2 µM -1% | [13]; at 3.7 µM 8% | [13]; at 11.0 µM 65% | [14]; [16] 66% | [15]; at 1.2 µM 25% | [15]; at 3.7 µM 28% | [15]; at 11.0 µM 66%

Source: PubChem BioAssay (NCI)
